# Screening data (PubChem BioAssay)
# RGS8-Gao = RGS8-Galphao binding modulators, primary screen, biochemical, multiplexed bead flow cytometry; actives lie on both sides; Guanine nucleotide-binding protein G(o) subunit alpha (Homo sapiens), P09471; actives 0.34% (n = 220,000); response (percent of control binding), % at 10 µM; in the data active means response below about 60% or above about 140%; inactive means in between;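 further: Galphao activated as the GDP aluminium fluoride complex binding bead-coupled RGS8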
# Target sequence (P09471 whole entry, looked up): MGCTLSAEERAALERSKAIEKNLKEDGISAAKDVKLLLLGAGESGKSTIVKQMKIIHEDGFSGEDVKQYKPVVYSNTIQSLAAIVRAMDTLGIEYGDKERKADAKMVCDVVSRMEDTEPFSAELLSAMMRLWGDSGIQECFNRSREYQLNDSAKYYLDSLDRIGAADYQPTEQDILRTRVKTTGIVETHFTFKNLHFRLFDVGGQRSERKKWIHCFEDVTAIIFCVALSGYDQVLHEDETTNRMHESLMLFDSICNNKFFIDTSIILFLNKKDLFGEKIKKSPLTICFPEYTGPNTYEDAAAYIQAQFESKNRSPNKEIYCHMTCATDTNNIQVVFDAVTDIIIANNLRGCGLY
# GSH fluor = compound fluorescence on glutathione beads, profiling panel, artefact control, biophysical, 488/530 nm, flow cytometry; GSH beads flow cytometry, compound fluorescence 488/530 nm; hits give high values; fluorescence (KMESF) at 10 µM; actives 0.25% (n = 190,000); AID 1776, 2009; in the data active means fluorescence above about 89;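 further: glutathione beads carrying GST-tagged Bcl family fusion proteins plus one bare bead set; values are compound well signal with DMSO vehicle wells as background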
# RGS7-Gao reg = RGS7-Galphao binding modulators, primary screen, biochemical, multiplexed bead flow cytometry; Guanine nucleotide-binding protein G(o) subunit alpha (Homo sapiens), P09471; actives lie on both sides; binding response (% of control), % at 10 µM; actives 0.35% (n = 220,000); in the data active means binding response below about 49% or above about 150%; inconclusive means no clear call, values can overlap the other calls; inactive means in between;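 further: fluorescent Galphao held in activated GDP-AlF4 state binding bead-coupled RGS7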
# RGS4-Gao reg = modulators of RGS4 binding to Galphao, primary screen, biochemical, multiplexed bead flow cytometry; AID 1415, 2008; actives 0.33% (n = 220,000); binding response (% of control), % at 10 µM; Guanine nucleotide-binding protein G(o) subunit alpha (Homo sapiens), P09471; actives lie on both sides; in the data active means binding response below about 49% or above about 150%; inactive means in between;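 further: fluorescent Galphao activated with aluminum fluoride binding bead-coupled RGS4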
# Avidin bead fluor = green autofluorescence of compounds with avidin beads – biophysical, 488/530 nm, flow cytometry, artefact control, profiling panel | fluorescence (KMESF) at 10 µM | compound fluorescence 488/530 nm; hits give high values | actives 0.38% (n = 220,000) | AID 1775, 2009; in the data active means fluorescence above about 47
# RGS16-Gao HTS = modulators of RGS16 binding to Galphao, primary screen, biochemical, human proteins, multiplexed bead flow cytometry; binding response (% of control), % at 10 µM; bead-based flow cytometry RGS16-Galphao binding, fluorescence; actives lie on both sides; actives 0.38% (n = 220,000);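 further: Galphao activated by GDP with aluminum fluoride before binding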
# RGS4-Gao HTS = modulators of RGS–Galpha-o binding, primary screen, biochemical, multiplexed beads, flow cytometry, RGS4/7/8/16/19; shares compounds with RGS16-Gao HTS; multiplexed bead flow cytometry; RGS4–Galpha-o binding response, % at 10 µM; actives 99% (n = 1,600); AID 1504, 2009;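 further: fluorescently labeled Galpha-o bound to GDP with aluminium fluoride binding biotinylated RGS beads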
# Biotin-avidin = disruption of biotin probe capture by avidin, counter-screen for RGS protein interaction modulators, biochemical, flow cytometry, bead-based; shares compounds with RGS16-Gao HTS; inhibition, % at 10 µM; 1,700 tested, under 10 active; streptavidin beads, fluorescein-biotin binding;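 active means inhibition above 50%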;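 further: median green fluorescence of gated singlet beads compared with DMSO control wells; 0% = DMSO wells and 100% = complete loss of bead fluorescence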
# RGS8-Gao single = RGS8-Galphao binding modulators, confirmation, biochemical, multiplexed bead flow cytometry, single concentration | bead-based flow cytometry RGS8-Galphao binding, fluorescence; actives lie on both sides | shares compounds with RGS16-Gao HTS | actives 3% (n = 1,700) | binding response (% of control), % at 10 µM | AID 1836, 2009; in the data active means binding response below about 72% or above about 130%; inactive means in between;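 further: Galphao activated as GDP AlF4 complex before binding bead RGS8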
# RGS7-Gao single = RGS7-Galphao binding modulators, confirmation, biochemical, multiplexed bead flow cytometry, single concentration. shares compounds with RGS16-Gao HTS. bead-based flow cytometry RGS7-Galphao binding; actives lie on both sides. response (percent of control binding), % at 10 µM. actives 7.8% (n = 1,700); in the data active means response below about 75% or above about 130%; inactive means in between;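 further: fluorescent Galphao activated with GDP and aluminum fluoride binding bead-coupled RGS7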
# RGS16-Gao single = modulators of RGS16-Galphao protein binding, confirmation, biochemical, single concentration, multiplexed bead flow cytometry. shares compounds with RGS16-Gao HTS. bead-based flow cytometry; actives lie on both sides. response (% of control binding), % at 10 µM. actives 4% (n = 1,700); in the data active means response below about 74% or above about 130%; inactive means in between;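 further: Galphao activated as the GDP aluminium fluoride complex binding bead-coupled RGS16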
# RGS4-Gao single = modulators of RGS4-Galphao protein binding, confirmation, biochemical, single concentration, multiplexed bead flow cytometry; shares compounds with RGS16-Gao HTS; actives lie on both sides; binding response (% of control), % at 10 µM; actives 4% (n = 1,700); AID 1840, 2009; in the data active means binding response below about 74% or above about 130%; inactive means in between
# RGS19-Gao conf = regulators of RGS19-Galphao binding, confirmation, biochemical, single point, multiplexed bead flow cytometry; shares compounds with RGS16-Gao HTS; bead-based flow cytometry RGS19-Galphao binding; actives lie on both sides; response (percent of control binding), % at 10 µM; actives 5% (n = 1,700); in the data active means response below about 50% or above about 160%; inactive means in between;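 further: 100% = no compound control and 0% = blank background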
# Target sequence (P09471 whole entry, looked up): as above
# Target sequence (P49795 whole entry, looked up): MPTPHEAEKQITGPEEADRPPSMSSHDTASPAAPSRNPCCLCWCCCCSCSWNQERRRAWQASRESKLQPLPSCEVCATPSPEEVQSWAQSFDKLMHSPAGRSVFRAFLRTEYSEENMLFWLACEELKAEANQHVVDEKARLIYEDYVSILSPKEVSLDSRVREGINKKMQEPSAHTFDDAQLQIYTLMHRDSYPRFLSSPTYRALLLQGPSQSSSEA
# * hit, by the source's call; ? = inconclusive; · = no result given; [ ] = remark or other dose. In the library only some 1.2% were active in any assay of this set; here they are far more common. Unless noted, how the calls were made is not given here.
SMILES,RGS8-Gao,GSH fluor,RGS7-Gao reg,RGS4-Gao reg,Avidin bead fluor,RGS16-Gao HTS,RGS4-Gao HTS,Biotin-avidin,RGS8-Gao single,RGS7-Gao single,RGS16-Gao single,RGS4-Gao single,RGS19-Gao conf
COc1ccc(NC(=O)Cn2cc(S(=O)(=O)Cc3ccccc3)c3ccccc32)c(OC)c1,96,12,90,93,8,93,·,·,·,·,·,·,·
C=CCn1c(COc2ccccc2)nnc1SCC(=O)Nc1ccc(S(N)(=O)=O)cc1,103,33,100,103,14,108,·,·,·,·,·,·,·
C/C(=N/NC(=O)CCC(=O)Nc1cccc(Cl)c1)c1ccc(C)cc1,85,12,98,94,3,63,·,·,·,·,·,·,·
O=c1[nH]cnc2c1oc1ccccc12,143*[activator],18,106,117,9,297,117*,0,103,105,104,106,104
c1ccc(Cn2cnc3ccccc32)cc1,35*,13,34*,33*,8,26,·,-1,109,116,113,115,112
O=C(Nc1cccc2ncccc12)c1cccc(F)c1,96,7,93,88,12,97,·,·,·,·,·,·,·
COC(=O)c1cc(NC(=O)c2cccc(C(F)(F)F)c2)c(=O)oc1C,102,19,?,103,11,103,·,·,·,·,·,·,·
CC(C)(C)OC(=O)N[C@@H](Cc1ccccc1)c1nnc(S(=O)(=O)Cc2ccccc2)o1,94,9,101,98,8,93,·,·,·,·,·,·,·
CC(C)(C)NC(=O)COC(=O)c1ccc(Cl)nc1,·,21,·,·,·,·,·,1,96,64*,77,79,45*
COc1ccc(Cn2nnnc2C(c2ccc(N(C)C)cc2)N2CCC(C(N)=O)CC2)cc1 (centres undefined),100,18,102,102,10,103,·,·,·,·,·,·,·
C/C(=N\O)C(C)(C)Nc1ccc(Br)cc1,101,·,?,101,8,102,·,·,·,·,·,·,·
N#CCc1nn(-c2ccccc2)c2ncnc(N)c12,102,·,?,103,3,103,·,·,·,·,·,·,·
CC1C(=O)CC(c2ccccc2)NC1c1ccccc1 (centres undefined),125,10,106,117,12,407*[activator],117*,-1,101,103,100,103,102
N#Cc1ccc(C(=O)CSc2n[nH]c(=O)n2-c2cccnc2)cc1,101,·,?,105,2,104,·,·,·,·,·,·,·
Cc1ccc2nc(-c3ccc(SCC(=O)Nc4ccc5c(c4)OCCO5)nc3)[nH]c2c1,101,12,103,102,5,100,·,·,·,·,·,·,·
CC(C)c1onc(C(=O)N2CCCCC2C)c1[N+](=O)[O-] (centres undefined),30*,14,23*,28*,-1,-45,·,-1,104,102,107,101,103
CC1=C(C(N)=O)C(c2cccs2)n2nc(-c3cccc(C)c3)nc2N1 (centres undefined),34*,17,31*,34*,8,26,·,1,100,101,98,98,92
Cc1ccc(Nc2nc(N)nc(CN3CCN(Cc4ccc5c(c4)OCO5)CC3)n2)cc1Cl,75,20,45*,-9.2*,7,-170,·,1,101,99,101,102,103
Cc1ccc(SCCNC(=O)/C=C/c2ccc([N+](=O)[O-])cc2)cc1,135,9,112,113,17,280*[activator],113*,-1,100,103,102,102,95
O=C(N=NC(=O)c1ccc2c(O)n(CC3CCCO3)c(O)c2c1)c1cccnc1 (centres undefined),105,·,?,105,7,105,·,·,·,·,·,·,·
Cc1ccc2cc(CCNS(=O)(=O)c3ccc(F)cc3)c(=O)[nH]c2c1,98,23,95,96,7,99,·,·,·,·,·,·,·
CCCC(C)NC(=O)COC(=O)c1cccc(NS(C)(=O)=O)c1 (centres undefined),101,·,?,94,6,103,·,·,·,·,·,·,·
O=C(CN1CCC(n2nnc3cc(F)ccc32)CC1)Nc1ccc2c(c1)CCC2,·,21,·,·,·,·,·,2,100,100,99,100,92
O=C(Cc1ccc(Cl)cc1)Oc1cccc2cccnc12,66,24,82,79,6,22*,79*,0,98,96,97,99,84
CCCn1c(C)cc(C(=O)COc2ccc(-c3nnco3)cc2)c1C,95,9,96,96,25,102,·,·,·,·,·,·,·
NC1=NC(c2ccccc2)N=C(Nc2ccccc2)N1 (centres undefined),0.9*,·,?,-58*,-4,-30*,·,-1,102,103,102,101,109
C=CCN(C(=O)C1=NN(C2CCS(=O)(=O)C2)C(=O)CC1)c1nc(-c2ccc([N+](=O)[O-])cc2)cs1 (centres undefined),105,24,104,105,11,107,·,·,·,·,·,·,·
